Measured values from publication PMC4336329 (PLoS ONE, 2015).
The campaign covered roughly 310,000 compounds. About 14,000 (4.5%) showed an effect of 50% or more. The effect is printed as a negative number. The entries come from a sample that favours strong results as a whole.

The compounds below were run against human ether-à-go-go-related gene (hERG) potassium channel (human, UniProt Q12809) (assay: primary screen, population patch clamp on CHO cells stably expressing hERG; higher = less effect of the substance).
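Note: peak tail current of the secondary pulse compared with the same well before compound.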

Chain of human ether-à-go-go-related gene (hERG) potassium channel (Q12809 whole entry, looked up): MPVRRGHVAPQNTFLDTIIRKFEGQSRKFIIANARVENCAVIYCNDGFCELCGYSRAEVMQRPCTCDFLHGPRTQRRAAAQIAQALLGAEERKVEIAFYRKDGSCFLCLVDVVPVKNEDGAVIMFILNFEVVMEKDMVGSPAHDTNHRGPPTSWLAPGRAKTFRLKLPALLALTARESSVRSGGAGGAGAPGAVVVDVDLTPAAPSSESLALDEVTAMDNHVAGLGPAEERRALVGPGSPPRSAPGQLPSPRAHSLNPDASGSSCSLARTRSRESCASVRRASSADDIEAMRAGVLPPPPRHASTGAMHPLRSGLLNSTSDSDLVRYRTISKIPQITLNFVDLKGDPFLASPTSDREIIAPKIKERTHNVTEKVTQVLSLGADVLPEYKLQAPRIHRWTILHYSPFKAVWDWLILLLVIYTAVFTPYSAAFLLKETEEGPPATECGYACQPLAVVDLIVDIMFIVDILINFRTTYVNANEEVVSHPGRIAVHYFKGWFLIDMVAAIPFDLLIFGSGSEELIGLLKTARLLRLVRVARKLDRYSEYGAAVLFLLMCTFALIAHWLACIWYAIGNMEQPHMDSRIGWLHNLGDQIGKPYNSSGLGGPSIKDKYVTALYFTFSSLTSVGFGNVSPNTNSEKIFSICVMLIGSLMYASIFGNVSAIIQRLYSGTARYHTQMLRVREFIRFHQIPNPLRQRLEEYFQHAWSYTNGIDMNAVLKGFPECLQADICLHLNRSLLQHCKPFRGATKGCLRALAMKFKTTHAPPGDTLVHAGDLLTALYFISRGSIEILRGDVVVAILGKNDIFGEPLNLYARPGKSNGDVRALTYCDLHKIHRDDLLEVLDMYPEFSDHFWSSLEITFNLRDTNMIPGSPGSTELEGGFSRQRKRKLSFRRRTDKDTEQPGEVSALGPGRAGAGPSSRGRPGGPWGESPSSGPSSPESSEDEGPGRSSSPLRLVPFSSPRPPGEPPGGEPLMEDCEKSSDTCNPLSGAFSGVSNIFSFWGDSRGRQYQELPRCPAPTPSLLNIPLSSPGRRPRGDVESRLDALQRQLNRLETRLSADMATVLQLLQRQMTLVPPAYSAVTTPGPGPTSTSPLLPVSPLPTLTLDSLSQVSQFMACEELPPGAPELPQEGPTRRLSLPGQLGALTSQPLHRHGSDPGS

| Structure (SMILES) | hERG current change (%, negative = inhibition) at 10uM [%] |
| --- | --- |
| Cn1c(NCc2cccs2)nc2ccccc21 | -11.1 |
| Nc1ccc(C2(c3ccc(N)cc3)CCCCC2)cc1 | 22.1 |
| Cc1ccc(-c2cc(C(=O)N3CCN(C4CCS(=O)(=O)C4)CC3)c3ccccc3n2)cc1 (centres unmarked) | -60.7 |
| COc1ccc(-n2c(=S)[nH]c3ccccc32)cc1 | 1.28 |
| COc1ccc(C(N)=O)cc1NC(=O)c1cccc(F)c1 | 18.9 |
| O=C(NCC1CCCCC1)c1cccc(Br)c1 | -3.31 |
| N#CC(Sc1ccccn1)c1ccc(Cl)cc1 (centres unmarked) | -18.2 |
| CCCN1CCN(C(=O)c2oc3ccccc3c2NC(=O)C2CC2)CC1 | -42.6 |
| Cl.O=C(NN1CCN(Cc2ccccc2)CC1)c1ccc(N2CCOCC2)c([N+](=O)[O-])c1 | -66.6 |
| CCOc1ccc(-c2cc(C(=O)NN3CCN(C)CC3)c3cc(Cl)ccc3n2)cc1 | 22.5 |
| C=CCc1ccccc1OCC(O)CN1CCN(Cc2ccc3c(c2)OCO3)CC1 (centres unmarked) | -91 |
| COc1cc(CCN2C(=O)c3cccc4cccc(c34)C2=O)c(S(=O)(=O)NCCO)cc1OC | -23.8 |
| CCCc1c(O)nc(SCCN(CC)CC)n(C(=O)c2ccccc2)c1=O.Cl | -58 |
| COc1ccc(Cl)cc1N1CCN(CCNC(=O)Nc2ccccc2C)CC1 | -40.1 |
| CCn1c(SCC(=O)Nc2cc(C)c(Cl)cc2OC)nnc1-c1ccco1 | -4.93 |
| Cc1ccc(OCCOc2cccc3ccc(C)nc23)c([N+](=O)[O-])c1.O=C(O)C(=O)O | -10.7 |
| COc1ccc(C(NC(=O)/C=C/c2ccco2)c2ccc(OC)cc2)cc1 | -13.3 |
| O=C(NCc1ccc(F)cc1)c1cccc(S(=O)(=O)N2CCOCC2)c1 | -25.4 |
| CCc1c(C)n([O-])c2c([n+]1=O)CCC2 | 13.1 |
| C=CCn1c(=N)c(C(=O)OCC)cc2c(=O)n3cccc(C)c3nc21 | -72.9 |
| O=C(CCC(=O)N1CCN(C(=O)c2ccco2)CC1)c1ccc(F)cc1 | -66.7 |
| Cc1ccc(C)c(OC2=NS(=O)(=O)c3ccccc32)c1 | 23.2 |
| CCN1CCN(C2=C(NS(=O)(=O)c3ccccc3)C(=O)c3ccccc3C2=O)CC1 | -5.21 |
| Cc1ccc(C2=NN(CC(=O)NCCN(C)C)C(=O)CC2)cc1 | -44.9 |
| CCN1CCN(C(=O)/C=C/c2ccc(F)cc2)CC1 | -43.2 |
| COc1ccc(-c2cc(C(=O)N3CCN(S(=O)(=O)c4ccccc4)CC3)[nH]n2)cc1 | 8.23 |
